{"source": "ChEMBL document CHEMBL1961873", "about": "“Compounds: GSK PKIS; Assays: Nanosyn kinase panel” (2012);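 note: reported values are mean percent inhibition of Lck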"}
{"biological_target": "Tyrosine-protein kinase Lck (Homo sapiens) (UniProt P06239)", "sequence (P06239 2-509 limits assumed)": "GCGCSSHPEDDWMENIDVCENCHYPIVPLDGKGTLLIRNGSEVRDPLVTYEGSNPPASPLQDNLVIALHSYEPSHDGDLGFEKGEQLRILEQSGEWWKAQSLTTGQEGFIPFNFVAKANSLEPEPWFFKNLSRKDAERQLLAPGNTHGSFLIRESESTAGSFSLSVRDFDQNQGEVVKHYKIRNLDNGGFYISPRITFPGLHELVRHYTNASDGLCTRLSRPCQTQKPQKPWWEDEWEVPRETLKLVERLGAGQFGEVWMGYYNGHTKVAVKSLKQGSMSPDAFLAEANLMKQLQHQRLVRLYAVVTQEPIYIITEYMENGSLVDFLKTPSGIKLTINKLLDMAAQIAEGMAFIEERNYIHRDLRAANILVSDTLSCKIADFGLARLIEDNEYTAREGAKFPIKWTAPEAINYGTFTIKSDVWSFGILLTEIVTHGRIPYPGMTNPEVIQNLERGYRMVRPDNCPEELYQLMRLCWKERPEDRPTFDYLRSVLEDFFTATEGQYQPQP", "conditions": "at 0.1 µM", "units": {"inhibition": "%"}}
{"smiles": "COc1ccc(-c2cc(-c3c[nH]nc3-c3ccccn3)ccn2)cc1", "inhibition": 2.68}
{"smiles": "CCCN(CCS(C)(=O)=O)Cc1ccc(-c2ccc3ncnc(Nc4ccc(OCc5cccc(F)c5)c(Cl)c4)c3c2)o1", "inhibition": 2.06}
{"smiles": "FC(F)(F)c1cccc(-c2nn3ncccc3c2-c2ccnc(Nc3ccc4c(c3)OCCO4)n2)c1", "inhibition": 9.37}
{"smiles": "CCNC(=O)O[C@H]1CN[C@H](C#Cc2cc3ncnc(Nc4ccc(OCc5cccc(F)c5)c(Cl)c4)c3s2)C1", "inhibition": 3.42}
{"smiles": "COC(=O)Nc1nc2ccc(S(=O)(=O)c3ccc(NC(=O)Nc4cc(C(F)(F)F)ccc4F)cc3)cc2[nH]1", "inhibition": 2.26}
{"smiles": "CC(=O)Nc1cccc(C#Cc2cncnc2Nc2ccc(OCc3cccc(F)c3)c(Cl)c2)c1", "inhibition": 1.97}
{"smiles": "CCOc1ccc2c(-c3ccnc(Nc4cccc(C(F)(F)F)c4)n3)cnn2n1", "inhibition": 2.98}
{"smiles": "CC(=O)NCc1cccc(C#Cc2cncnc2Nc2ccc(OCc3cccc(F)c3)c(Cl)c2)c1", "inhibition": 0.34}
{"smiles": "Cc1cccc2c1NC(=O)/C2=N\\Nc1ccc(S(N)(=O)=O)cc1", "inhibition": 1.96}
{"smiles": "COc1ccc(-c2nn3ncccc3c2-c2ccnc(Nc3ccc4c(c3)OCCO4)n2)cc1", "inhibition": 34.8}
{"smiles": "Fc1ccc(-c2cc(-c3c[nH]nc3-c3ccccn3)ccn2)cc1", "inhibition": 1.94}
{"smiles": "CCN(CC)S(=O)(=O)c1ccc(OC)c(Nc2ncc(-c3ccccc3)o2)c1", "inhibition": 4.39}
{"smiles": "COc1cccc(-c2c[nH]c3c(N/N=C/c4ccncc4)ncnc23)c1", "inhibition": 35.1}
{"smiles": "c1ccc(-c2nc3n(c2-c2ccc4c(c2)OCO4)CCC3)nc1", "inhibition": 0.66}
{"smiles": "COc1cccc(-n2ncc3c(N/N=C/c4ccc(F)cc4)ncnc32)c1", "inhibition": 13.5}
